Results: PubChem BioAssay (NCI)
“And” between values parts separate entries of the source, which are not always exact repeats. Equal values may be shown once. The panel holds about 79,000 compounds, 15% with a hit somewhere; the sample as a whole holds those more often. A structure can be active in one record and inactive in another. The source made the active and inactive calls. Rule as the data show it: active = growth inhibition above about 70%; inactive = the rest.

Experiments:
[1] = NCI Yeast Anticancer Drug Screen. Data for the rad50 strain (AID 155);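 also: 0% = growth of vehicle-only cultures of the same strain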; conditions: S. cerevisiae rad50 strain growth inhibition, stronger effect = higher value
In short: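 Readout: growth inhibition relative to vehicle-treated cultures. Compound exposure was carried out in a genetically defined yeast strain deficient in DNA damage repair.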

[2] = NCI Yeast Anticancer Drug Screen. Data for the mec2-1 strain (AID 157); conditions: S. cerevisiae mec2-1 strain, stronger effect = higher value
In short: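 Readout is yeast growth inhibition, normalised to vehicle-treated controls, in the mec2-1 strain exposed to compound.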

[3] = NCI Yeast Anticancer Drug Screen. Data for the sgs1 mgt1 strain (AID 161);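 also: 0% = growth of cultures given vehicle only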; conditions: S. cerevisiae sgs1 mgt1 strain, stronger effect = higher value
In short: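 Yeast cells carrying a defined DNA-repair defect were exposed to test compounds. Growth inhibition was measured relative to vehicle-treated controls.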

[4] = NCI Yeast Anticancer Drug Screen. Data for the cln2 rad14 strain (AID 165);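 also: 0% = growth equal to vehicle treated cultures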; conditions: S. cerevisiae cln2 rad14 strain, stronger effect = higher value
In short: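 Relative to vehicle controls, growth inhibition of compound-treated cln2 rad14 yeast was recorded.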

[5] = NCI Yeast Anticancer Drug Screen. Data for the bub3 strain (AID 167); conditions: S. cerevisiae bub3 mutant strain, stronger effect = higher value
In short: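 Readout: yeast growth inhibition, expressed relative to vehicle-only wells. The test organism is a mutant strain from a panel with lesions in DNA repair or checkpoint genes.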

[6] = NCI Yeast Anticancer Drug Screen. Data for the mlh1 rad18 strain (AID 175); conditions: S. cerevisiae mlh1 rad18 strain growth inhibition, stronger effect = higher value
In short: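 Test agents were incubated with a yeast strain of defined genotype (DNA damage repair defect). Inhibition of growth was derived by comparison with vehicle-exposed cultures.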

[7] = at 5.0 µM (retest, dose inferred, filed as 0.5)
[8] = at 50.0 µM (retest, dose inferred, filed as 5.0)

SMILES | growth inhibition [1, 7] | growth inhibition [1, 8] | growth inhibition ([1]; at 50.0 µM) | growth inhibition [2, 7] | growth inhibition [2, 8] | growth inhibition ([2]; at 50.0 µM) | growth inhibition [3, 7] | growth inhibition [3, 8] | growth inhibition ([3]; at 50.0 µM) | growth inhibition [4, 7] | growth inhibition [4, 8] | growth inhibition ([4]; at 50.0 µM) | growth inhibition [5, 7] | growth inhibition [5, 8] | growth inhibition ([5]; at 50.0 µM) | growth inhibition [6, 7] | growth inhibition [6, 8] | growth inhibition ([6]; at 50.0 µM)
COc1c(O)cc2oc3cc(O)c(CC=C(C)C)c(O)c3c(=O)c2c1CC=C(C)C | 98% (active) | 89% (active) | 86.8% (active) and 87.2% (active) | 99% (active) | 91% (active) and 93% (active) | 89.2% (active) and 90% (active) | 99% (active) | 89% (active) | 90.3% (active) and 89.4% (active) | 51% (inactive) and 42% (inactive) | 83% (active) and 86% (active) | 85.2% (active) and 86.2% (active) | 98% (active) | 87% (active) and 86% (active) | 86.1% (active) and 87% (active) | 99% (active) and 98% (active) | 81% (active) and 87% (active) | 87.2% (active)
COc1ccc(C2c3cc4c(cc3OC(NNC(N)=O)C2C)OCO4)cc1 (centres undefined) | -1% (inactive) | 96% (active) | 84.5% (active) | -36% (inactive) | 96% (active) | 80.4% (active) | -38% (inactive) | 96% (active) | 87.8% (active) | -4% (inactive) | 95% (active) | 76% (active) | -34% (inactive) | 99% (active) | 85.8% (active) | 6% (inactive) | 97% (active) | 85.8% (active)
O=C(/C=C/c1ccccn1)c1ccccc1 | 4% (inactive) | 59% (inactive) | 9.35% (inactive) and 16.2% (inactive) | -13% (inactive) | 28% (inactive) | 40% (inactive) and 16.4% (inactive) | -1% (inactive) | 56% (inactive) | 44.7% (inactive) and 24.4% (inactive) | 5% (inactive) | 11% (inactive) | 7.2% (inactive) and 26.9% (inactive) | -5% (inactive) | 23% (inactive) | 47.2% (inactive) and 39.9% (inactive) | -1% (inactive) | 29% (inactive) | 80.7% (active) and 21.1% (inactive)
